This is part of a sample that, as a whole, favours compounds with a hit. Of some 83,000 tested, about 20% had one in any assay.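 Interpretation: 100, growth as untreated; towards 0, rising growth inhibition; 0, no net growth; 0 to -100, cell death. Compounds scoring below 10 were considered active.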 Values without a mark were called inactive. Active and inactive are the calls of the source.
Legend:
Assay in all cases: NCI-60 one-dose screen, 48 h (100 = growth as untreated, 0 = no growth, -100 = all killed)
Conditions in all cases: 10 µM unless noted
SK-MEL-2 melanoma = test system: SK-MEL-2 melanoma
SN12C renal = test system: SN12C renal
UO-31 renal = test system: UO-31 renal
TK-10 renal = test system: TK-10 renal
ACHN renal = test system: ACHN renal
CAKI-1 renal = test system: CAKI-1 renal
A498 renal = test system: A498 renal
CCRF-CEM leukemia = test system: CCRF-CEM leukemia
MOLT-4 leukemia = test system: MOLT-4 leukemia

Row | Structure (SMILES) | growth (SK-MEL-2 melanoma) | growth (SN12C renal) | growth (UO-31 renal) | growth (TK-10 renal) | growth (ACHN renal) | growth (CAKI-1 renal) | growth (A498 renal) | growth (CCRF-CEM leukemia) | growth (MOLT-4 leukemia)
1 | COc1cc(/C=C2\CCCC3=C2NC(C)=NC3c2cc(OC)c(OC)c(OC)c2)cc(OC)c1OC (centres undefined) | 26.6% | 10.8% | 51.1% | 44.5% | 12.5% | 11.4% | 16.3% | -19.1% (active) | -22.9% (active)
2 | C=CCn1c(C)nc2ccc(Nc3nc(Nc4ccc(F)cc4)nc4ccccc34)cc21 | 58.1% | 66.2% | 37.4% | 82.3% | 67.6% | 58.2% | 59.9% | 22.5% | -5.55% (active)
3 | O=C(NCCc1c[nH]c2ccccc12)C1Cc2ccccc2CN1C(=O)c1ccco1 (centres undefined) | 69.5% | 111% | 53.5% | 110% | 96.6% | 107% | 107% | 81.2% | 77.1%
4 | CCCCCCCCCCCCOB(OCCCCCCCCCCCC)OCCCCCCCCCCCC | 108% | 95.8% | 91.8% | 101% | 109% | 104% | 112% | 95.3% | 95.2%
5 | CC(CCc1ccccc1)NC(=O)c1n[nH]c(=O)c2ccccc12 (centres undefined) | 79.2% | 107% | 47.5% | 89.6% | 97.8% | 104% | 98.4% | 83.4% | 83.4%
6 | CCCCCCc1nc2c(c(C)nn2-c2ccccc2)c2c1CCCCC2 | 116% | 104% | 91.5% | 126% | 107% | 94.8% | 104% | 101% | 106%

— PubChem BioAssay (NCI)
